The values below come from PubChem BioAssay.

Test [1] in a line: inhibitors of TNFa-induced NFkB p65 translocation, primary screen, imaging, HUVEC, MLSMR starter and 10KST1 sets (AID 438;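 active means inhibition above 20% together with a positive visual image hit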;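 further: compound added about 3h40 before a 20 min TNFalpha stimulation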;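 on inhibition: signal is the nuclear over cytoplasmic p65 intensity ratio per well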). The conditions noted are these: HUVEC TNFa-induced p65 nuclear translocation; cell count: measured here: nuclei count (cytotoxicity indicator), at 2.08 µM; inhibition: at 2 µM, stronger effect = higher value, 0% TNFa-plus-vehicle, 100% no-TNFa wells.
The nature of test [2]: reduction of polyQ htt aggregates in cells – imaging, exon1htt(103Q)mCFP cells, high-content imaging, primary screen (AID 483;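 active means visual image review flags a hit and inhibition of aggregation exceeds 20%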;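 further: compound exposure lasted 3 days before fixation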;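 on nuclei count: percent of the per-plate median nuclei count of sample wells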). The conditions noted are these: exon1htt(103Q)mCFP cell line, aggregate imaging, at 2 µM; inhibition of aggregation: stronger effect = higher value; nuclei count: measured here: cell count, toxicity.
Test [3] is described as follows: endothelial E-selectin expression blockers – imaging, HUVEC, immunofluorescence, MLSMR starter and 10KST1 sets, primary screen (AID 487;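 active means visually confirmed hit in the image check and inhibition above 20%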;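 on inhibition: signal is fraction of cell area covered by stained E-selectin grains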;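 on nuclei count: 100% = median nuclei count of all wells on the same plate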). The conditions noted are these: HUVEC TNFalpha-induced E-selectin immunofluorescence imaging, at 2 µM; inhibition: stronger effect = higher value; nuclei count: measured here: cell number, toxicity.
Test [4] has as its target Voltage-gated potassium channel subunit beta-2 (Rattus norvegicus) (UniProt P62483). Put plainly: inhibitors of rat Kvbeta2 reductase activity – biochemical, NADPH fluorescence, primary screen (AID 622;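 active means fluorescence slope higher than the sample average by over 3 SD, cut at about -0.22 in these data, passing the limit was not always enough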;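 further: slope of raw intensity against log time taken from 70 to 1610 s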). Particulars: recombinant KvBeta, 4-cyanobenzaldehyde reduction, at 10 µM, stronger effect = higher value.
Test [5] shares this target. Put plainly: enhancers of rat Kvbeta2 NADPH turnover – biochemical, NADPH fluorescence, primary screen (AID 623;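 active means NADPH fluorescence slope more negative than the mean of all samples by about 3 SD, 99.7% confidence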;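 further: fluorescence intensity change per second fitted from 20 to 320 s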). The conditions noted are these: Recombinant KvBeta, NADPH fluorescence decrease slope, 10 min; at 10 µM; stronger effect = lower value.
Test [6] has as its target Alpha-2C adrenergic receptor (Homo sapiens) (UniProt P18825). The test is described as follows: compounds altering alpha2C-coupled GIRK flux – cell-based, HEK293 alpha2C/GIRK1/2, thallium flux, primary screen (AID 624;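 active means fluorescence slope after compound addition differing from the mean of all screened samples at 99.7% confidence, in either direction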;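 further: slope of fluorescence ratio to pre-addition baseline per second over 15 to 24 s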). Particulars: thallium flux BTC fluorescence, at 10 µM, actives lie on both sides.
A short description of test [7]: blockers of RIG-like receptor reporter activation – cell-based, Sendai virus stimulus, luciferase, 10K MLSCN set, TLR/RLR signaling modifier project, primary screen (AID 602276;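 active means inhibition at or above 50% at 10 µM; inactive means inhibition below 50%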;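 further: firefly luciferase from ISG56 promoter only with Renilla not read in this screen; 0% = Sendai virus plus DMSO and 100% = medium plus DMSO without virus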). Particulars: HEK293 RL24 IRF3 luciferase reporter, at 10 µM, stronger effect = higher value. (In general: In a reporter assay the amount or activity of a reporter protein is the signal.)
The nature of test [8]: TLR3 IRF3 reporter activation blockers – cell-based, poly I:C stimulus, luciferase, 10K MLSCN set, primary screen (AID 602277). Particulars: HEK293-TLR3 RL24 IRF3 luciferase reporter, at 10 µM, stronger effect = higher value.

The source made the active and inactive calls.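 How the source made its calls, unless noted: active means inhibition of the reporter signal at or above 50%; inactive means inhibition below 50%.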

Sequence of Alpha-2C adrenergic receptor (Homo sapiens) (P18825 whole entry, looked up): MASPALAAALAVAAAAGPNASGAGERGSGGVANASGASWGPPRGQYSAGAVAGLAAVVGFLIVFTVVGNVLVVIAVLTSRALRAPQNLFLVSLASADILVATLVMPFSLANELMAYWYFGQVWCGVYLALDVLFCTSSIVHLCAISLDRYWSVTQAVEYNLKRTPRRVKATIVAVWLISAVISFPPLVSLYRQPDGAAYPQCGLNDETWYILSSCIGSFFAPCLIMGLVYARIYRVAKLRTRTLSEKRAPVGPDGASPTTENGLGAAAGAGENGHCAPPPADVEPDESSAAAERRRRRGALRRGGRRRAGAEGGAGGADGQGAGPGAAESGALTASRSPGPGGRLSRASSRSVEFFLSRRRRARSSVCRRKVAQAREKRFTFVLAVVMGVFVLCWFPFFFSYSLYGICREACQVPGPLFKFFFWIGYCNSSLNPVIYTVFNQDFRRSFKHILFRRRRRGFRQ
Sequence of Voltage-gated potassium channel subunit beta-2 (Rattus norvegicus) (P62483 whole entry, looked up): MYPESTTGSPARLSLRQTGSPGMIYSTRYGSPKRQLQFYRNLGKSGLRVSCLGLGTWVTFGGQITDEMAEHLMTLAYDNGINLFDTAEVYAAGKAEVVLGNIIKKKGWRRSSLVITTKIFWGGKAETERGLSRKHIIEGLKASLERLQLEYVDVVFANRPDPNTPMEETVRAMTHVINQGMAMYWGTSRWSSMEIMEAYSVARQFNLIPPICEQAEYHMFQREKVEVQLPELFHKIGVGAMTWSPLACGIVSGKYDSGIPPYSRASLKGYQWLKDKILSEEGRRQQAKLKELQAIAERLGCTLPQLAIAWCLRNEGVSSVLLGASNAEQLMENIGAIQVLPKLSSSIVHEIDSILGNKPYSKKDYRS

With `CCOC(=O)c1ccc(NC(=O)CSCc2ccco2)cc1`, the cell count in test [1] amounted to 680. Moreover, the inhibition in test [1] was -1.5% (inactive); in test [3], -4.5% (inactive); in test [7], 1.64% (inactive); in test [8], -14.9% (inactive). In addition, the inhibition of aggregation in test [2] is -9.1% (inactive). Further, the nuclei count in test [2] amounted to 108%; in test [3], 97.2%. Moreover, in test [4], the fluorescence slope was -0.471 (inactive). Further, the NADPH fluorescence slope in test [5] is -2.1e-06 (inactive). In test [6], the slope was 0.0058 (inactive).

Take `CC(=O)c1cnc2cc(-c3ccccc3)nn2c1C`: the cell count in test [1] stood at 283. The inhibition in test [1] was 7.2% (inactive); in test [3] it was -84.1% (inactive); in test [7] it was -65.5% (inactive); in test [8] it was -115% (inactive). Further, the inhibition of aggregation in test [2] is 26.1% (inactive). Also, the nuclei count in test [2] came to 84.2%; in test [3], 97.5%. Besides, the fluorescence slope in test [4] was -0.343 (inactive). For the same compound, the NADPH fluorescence slope in test [5] is -5.4e-05 (inactive). The slope in test [6] is 0.00763 (inactive).

For `Cc1nc(N2CCC(C)CC2)c2c(C)c(C(=O)O)sc2n1`, the cell count in test [1] was found to be 657. The inhibition was -4.1% (inactive) in test [1], -72.5% (inactive) in test [3], 14% (inactive) in test [7] and 23.3% (inactive) in test [8]. Further, the inhibition of aggregation in test [2] was 31% (inactive). Also, the nuclei count in test [2] was 66.2%; in test [3], 103%. The fluorescence slope in test [4] was -0.303 (inactive). Further, the NADPH fluorescence slope in test [5] is 1.1e-05 (inactive). In addition, in test [6], the slope was 0.00417 (inactive).

Consider `O=C(CSc1nccn1Cc1ccccc1)Nc1nccs1`, for which the cell count in test [1] turned out to be 388. Also, the inhibition in test [1] is -0.7% (inactive); in test [3], -16.7% (inactive); in test [7] it was -30.1% (inactive); in test [8], -82.1% (inactive). Further, the inhibition of aggregation in test [2] was 10.4% (inactive). Also, the nuclei count in test [2] stood at 83.7%; in test [3], 118%. For the same compound, the fluorescence slope in test [4] was -0.512 (inactive). For the same compound, the NADPH fluorescence slope in test [5] was -2.7e-05 (inactive). The slope in test [6] was 0.00698 (inactive).

Turning to `COc1ccc(-c2nc3c(c(=O)n(C)c(=O)n3C)n2CC2CC(c3ccccc3)=NO2)cc1OC` (centres undefined), in test [1], the cell count was 233. Besides, the inhibition was -3.2% (inactive) in test [1], -3.5% (inactive) in test [3], 29.6% (inactive) in test [7] and 30.8% (inactive) in test [8]. For the same compound, the inhibition of aggregation in test [2] was 5.3% (inactive). In addition, the nuclei count in test [2] was 87.9%; in test [3], 86.7%. Also, in test [4], the fluorescence slope is -0.587 (inactive). For the same compound, the NADPH fluorescence slope in test [5] is -2.7e-05 (inactive). Further, in test [6], the slope was 0.00673 (inactive).

In the case of `C=CCSC1=C(C#N)C(c2ccccc2OCC)CC(=O)N1` (centres undefined), the cell count in test [1] was 328. Besides, the inhibition in test [1] is -4.1% (inactive); in test [3], 12.5% (inactive); in test [7] it was 6.62% (inactive); in test [8], 24.6% (inactive). Besides, the inhibition of aggregation in test [2] was 12.8% (inactive). Moreover, the results for the nuclei count in test [2] and in test [3] were 99% and 105%, respectively. The fluorescence slope in test [4] is -0.306 (inactive). In addition, the NADPH fluorescence slope in test [5] was 1.7e-05 (inactive). The slope in test [6] is 0.00314 (inactive).

With `CC(=O)Nc1cc(N2C(=O)CCC2=O)ccc1Cl`, the cell count in test [1] was determined as 498. Besides, the inhibition in test [1] is 3.5% (inactive); in test [3] it was 10.7% (inactive); in test [7] it was 23% (inactive); in test [8] it was 20.8% (inactive). Moreover, the inhibition of aggregation in test [2] is 12.7% (inactive). Also, the nuclei count in test [2] came to 98.5%; in test [3] it was 110%. Besides, in test [4], the fluorescence slope is -0.509 (inactive). For the same compound, the NADPH fluorescence slope in test [5] was 2.5e-05 (inactive). Also, the slope in test [6] was 0.00539 (inactive).

Take `CCOC(=O)C1CCN(Cc2ccc(F)c(Br)c2)CC1`: in test [1], the cell count is 313. Besides, the inhibition is 3.4% (inactive) in test [1], -156% (inactive) in test [3], 9.36% (inactive) in test [7] and 20.4% (inactive) in test [8]. Besides, the inhibition of aggregation in test [2] was -23.7% (inactive). The nuclei count was 110% in test [2] and 140% in test [3]. Besides, the fluorescence slope in test [4] was -0.414 (inactive). In test [5], the NADPH fluorescence slope was 2e-06 (inactive). Moreover, the slope in test [6] was 0.00431 (inactive).

Take `CCOC(=O)N1CCN(c2c(N3CCN(c4ccccc4OC)CC3)c(=O)c2=O)CC1`: the cell count in test [1] was 651. The inhibition in test [1] was -2.3% (inactive); in test [3], -66.1% (inactive); in test [7] it was 3.99% (inactive); in test [8], 15% (inactive). Further, in test [2], the inhibition of aggregation was 18.3% (inactive). For the same compound, the figures for the nuclei count in test [2] and in test [3] were 109% and 129%, respectively. In addition, the fluorescence slope in test [4] is -0.532 (inactive). For the same compound, the NADPH fluorescence slope in test [5] was -2.1e-05 (inactive). Also, the slope in test [6] is 0.0077 (inactive).

Regarding `COc1ccc(S(=O)(=O)NC(C)C(=O)Nc2cccc(C(C)=O)c2)cc1` (centres undefined), in test [1], the cell count came to 255. For the same compound, the inhibition is 2.4% (inactive) in test [1], -2.9% (inactive) in test [3], 14.3% (inactive) in test [7] and 15.3% (inactive) in test [8]. Besides, the inhibition of aggregation in test [2] is 14.5% (inactive). Besides, the nuclei count in test [2] was 97.3%; in test [3] it was 62.6%. Also, the fluorescence slope in test [4] was -0.402 (inactive). In addition, the NADPH fluorescence slope in test [5] was -2.7e-05 (inactive). In addition, the slope in test [6] is 0.00498 (inactive).

As for `Cc1cc(C)n2nc(SCc3cc(=O)n4ccccc4n3)nc2n1`, in test [1], the cell count was 536. In addition, the inhibition is -16.3% (inactive) in test [1], -75.8% (inactive) in test [3], 5.17% (inactive) in test [7] and 14.4% (inactive) in test [8]. In addition, the inhibition of aggregation in test [2] is 13% (inactive). Also, the results for the nuclei count in test [2] and in test [3] were 66.3% and 112%, respectively. For the same compound, the fluorescence slope in test [4] is -0.29 (inactive). Also, the NADPH fluorescence slope in test [5] is -4.7e-06 (inactive). Also, the slope in test [6] is 0.00424 (inactive).

As for `OC(CNCC1COc2ccccc2O1)COCc1cccs1` (centres undefined), the cell count in test [1] was 615. Besides, the inhibition in test [1] was 0.8% (inactive); in test [3] it was -133% (inactive); in test [7] it was -3.3% (inactive); in test [8] it was 2.31% (inactive). In test [2], the inhibition of aggregation was -9.6% (inactive). Also, the nuclei count in test [2] came out at 105%; in test [3], 131%. Moreover, the fluorescence slope in test [4] was -0.568 (inactive). Also, the NADPH fluorescence slope in test [5] is 6.2e-06 (inactive). Besides, the slope in test [6] was 0.00544 (inactive).

On to `CCOc1ccc(NS(=O)(=O)c2ccc(OCC(=O)N3CCCC3)cc2)cc1`, for which, in test [1], the cell count is 422. Also, the inhibition was -15.4% (inactive) in test [1], -56.1% (inactive) in test [3], 8.25% (inactive) in test [7] and 13.9% (inactive) in test [8]. Also, the inhibition of aggregation in test [2] was 43.4% (active). The nuclei count in test [2] turned out to be 98.7%; in test [3], 169%. In addition, the fluorescence slope in test [4] is -0.465 (inactive). The NADPH fluorescence slope in test [5] is -4.2e-05 (inactive). Besides, in test [6], the slope is 0.00531 (inactive).

`Cc1ccccc1Cn1cc(/C=N/n2cnnc2)c2ccccc21`: in test [1], the cell count worked out at 416. Moreover, the inhibition in test [1] is 12% (inactive); in test [3] it was 27.1% (inactive); in test [7] it was -7.96% (inactive); in test [8] it was 21.3% (inactive). In addition, the inhibition of aggregation in test [2] was 18.9% (inactive). Moreover, the values for the nuclei count in test [2] and in test [3] were 68% and 113%, respectively. Besides, the fluorescence slope in test [4] is -0.436 (inactive). Further, the NADPH fluorescence slope in test [5] is 2.8e-05 (inactive). The slope in test [6] is 0.00391 (inactive).

A word on the inhibition: it is the change of the read-out against control, counted positive when it falls.
